# Laboratory results as given in PubChem BioAssay (NCI).
# This is part of a sample that, as a whole, favours compounds with a hit. Of some 79,000 tested, about 15% had one in any assay. A number with no mark means an inactive call. Active and inactive are the calls of the source. Rule as the data show it: active = growth inhibition above about 70%; inactive = the rest.
# What was measured:
# [1] = NCI Yeast Anticancer Drug Screen. Data for the rad50 strain (AID 155);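 also: 0% = growth of vehicle-only cultures of the same strain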; settings: S. cerevisiae rad50 strain growth inhibition, active compounds read high
# Procedure, shortened: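 Growth of the mutant yeast was measured after compound exposure and referenced to vehicle-treated cultures.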
# [2] = NCI Yeast Anticancer Drug Screen. Data for the mec2-1 strain (AID 157); settings: S. cerevisiae mec2-1 strain, active compounds read high
# Procedure, shortened: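 mec2-1 yeast strain, carrying an alteration in DNA damage repair or cell cycle control, was exposed to compounds; growth inhibition was measured relative to vehicle-treated controls.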
# [3] = NCI Yeast Anticancer Drug Screen. Data for the sgs1 mgt1 strain (AID 161);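 also: 0% = growth of cultures given vehicle only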; settings: S. cerevisiae sgs1 mgt1 strain, active compounds read high
# Procedure, shortened: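 Yeast cells carrying a defined DNA-repair defect were exposed to test compounds. Growth inhibition was measured relative to vehicle-treated controls.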
# [4] = NCI Yeast Anticancer Drug Screen. Data for the cln2 rad14 strain (AID 165);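 also: 0% = growth equal to vehicle treated cultures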; settings: S. cerevisiae cln2 rad14 strain, active compounds read high
# Procedure, shortened: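 Yeast carrying cln2 and rad14 alterations (cell cycle control and DNA damage repair) were exposed to compounds. Growth inhibition was measured against vehicle-treated controls.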
# [5] = NCI Yeast Anticancer Drug Screen. Data for the bub3 strain (AID 167); settings: S. cerevisiae bub3 mutant strain, active compounds read high
# Procedure, shortened: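 Whole-cell yeast assay. The mutant strain was incubated with compounds, and growth inhibition was determined by comparison with vehicle-treated cells.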
# [6] = NCI Yeast Anticancer Drug Screen. Data for the mlh1 rad18 strain (AID 175); settings: S. cerevisiae mlh1 rad18 strain growth inhibition, active compounds read high
# Procedure, shortened: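 Growth inhibition of the yeast strain was measured after compound exposure and expressed relative to vehicle-treated controls. The strain carries defined defects in DNA damage repair.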
# [7] = at 5.0 µM (retest, dose inferred, filed as 0.5)
# [8] = at 50.0 µM (retest, dose inferred, filed as 5.0)
SMILES,"growth inhibition [1, 7] [%]","growth inhibition [1, 8]",growth inhibition ([1]; at 50.0 µM),"growth inhibition [2, 7] [%]","growth inhibition [2, 8]",growth inhibition ([2]; at 50.0 µM),"growth inhibition [3, 7] [%]","growth inhibition [3, 8]",growth inhibition ([3]; at 50.0 µM),"growth inhibition [4, 7] [%]","growth inhibition [4, 8]",growth inhibition ([4]; at 50.0 µM),"growth inhibition [5, 7]","growth inhibition [5, 8]",growth inhibition ([5]; at 50.0 µM),"growth inhibition [6, 7]","growth inhibition [6, 8]",growth inhibition ([6]; at 50.0 µM)
COC(=O)c1ccc(NN)cc1,12,39%,65.8%,4,19%,61%,3,17%,36.1%,3,42%,46.1%,3%,85% (active),86% (active),4%,42%,40.9%
S=C1NC2=C(CSC/C2=C\c2cccc(Br)c2)C(c2cccc(Br)c2)N1 (configuration not stated),9,98% (active),92.7% (active),1,98% (active),94.3% (active),-1,98% (active),95.7% (active),-8,96% (active),90% (active),-15%,98% (active),93.8% (active),5%,98% (active),93.8% (active)
CSc1nc2c(c(=O)[nH]1)C1C=C(C)CCC1C(C)(C)C2 (configuration not stated),-5,97% (active),52.1%,-5,97% (active),56.1%,0,97% (active),56%,-3,96% (active),69.2%,10%,97% (active),53.8%,-10%,97% (active),51.6%
CCCCCCCC[N+](C)(C)Cc1ccc(C[N+](C)(C)CCCCCCCC)cc1,1,24%,8.75%,15,26%,7.5%,3,34%,1.05%,0,18%,24.9%,2%,16%,8.35%,0%,33%,86% (active)
O=C1CSC(=S)N1Cc1ccccc1Cl,15,93% (active),98.9% (active),6,97% (active),96.2% (active),11,98% (active),97.9% (active),2,81% (active),97.3% (active),-1%,94% (active),95.2% (active),11%,98% (active),99% (active)
O=C1c2ccccc2C(=O)c2c1cc(O)c(O)c2O,17,95% (active),83.2% (active),20,92% (active),77.5% (active),23,95% (active),81.5% (active),2,88% (active),59.2%,13%,91% (active),70.7% (active),35%,95% (active),82% (active)
Cc1cc(C)c2c(c1)sc1nncn12,62,96% (active),97.9% (active),57,96% (active),97.8% (active),53,97% (active),96% (active),46,96% (active),97.6% (active),70% (active),97% (active),98.9% (active),93% (active),97% (active),98.9% (active)
CCCCN(CCCC)CC(O)c1ccc(CCc2ccccc2)cc1 (configuration not stated),-6,91% (active),99.2% (active),22,92% (active),98.7% (active),13,99% (active),99.5% (active),-7,88% (active),98.7% (active),-4%,92% (active),76.2% (active),28%,97% (active),99.3% (active)
COc1ccc2c(c1)C1(C)CCCC(C)(C(=O)O)C1C(Br)C2=O (configuration not stated),6,91% (active),69.8%,20,98% (active),46.6%,-12,97% (active),84% (active),-8,96% (active),37.4%,6%,96% (active),35.2%,21%,96% (active),72.2% (active)
CCCCc1c2c(nc3c1CCC/C3=C\c1ccccc1)C(=O)C(CN(C)C)CC2 (configuration not stated),16,96% (active),86.3% (active),10,97% (active),89.1% (active),29,97% (active),86.5% (active),11,96% (active),86.8% (active),13%,95% (active),84.5% (active),11%,96% (active),84.5% (active)
C/C(=N\NC(N)=S)c1ccc(Oc2ccccc2)cc1,50,77% (active),98.9% (active),43,75% (active),98.5% (active),65,93% (active),99% (active),27,70% (active),98.5% (active),35%,70% (active),98.8% (active),63%,89% (active),97.8% (active)
CCc1cccc(CC)c1NC(=S)N/C=C(\C#N)C(=O)c1ccc2ccccc2c1,7,14%,44.8%,-2,6%,38.5%,0,13%,61.4%,-23,5%,6.85%,3%,7%,59.1%,-2%,5%,67.2%
CC(O)CC(O)CC1CCCO1 (configuration not stated),5,22%,39.2%,1,9%,35.6%,1,4%,25.2%,2,9%,33.1%,3%,19%,82.7% (active),3%,8%,41.2%
COC(=O)[C@@H](O)[C@]1(C(=O)OC)C2O[C@@H](OC)[C@@H]1CCCCCC[C@H]2O,21,11%,-2.05%,10,11%,0.45%,10,17%,-6.85%,17,29%,2.1%,18%,13%,8.85%,19%,12%,-1.95%
O=C1C(c2ccc([N+](=O)[O-])cc2)=C(Cl)C(=O)c2c(O)cccc21,-30,-22%,71.2% (active),-3,-9%,45.1%,0,-19%,27.8%,8,0%,1%,3%,-37%,69.2%,-14%,0%,45.4%
CN(c1ccccc1)c1c2c(oc(=O)c1Cl)-c1ccccc1SC2,16,45%,86% (active),12,8%,46.2%,13,40%,62.4%,7,32%,10.9%,0%,85% (active),93.5% (active),7%,96% (active),55%
c1ccc2c(c1)ccc1c[n+]3c4ccccc4ccc3n12,62,94% (active),73.6% (active),28,88% (active),85.5% (active),34,82% (active),68%,57,91% (active),87% (active),55%,93% (active),73.4% (active),56%,91% (active),83.2% (active)
CCN(CC)c1cccc(OC(=O)Nc2cccc(C(F)(F)F)c2)c1,50,73% (active),84% (active),37,73% (active),81.2% (active),42,80% (active),83.8% (active),28,64%,82.9% (active),42%,79% (active),87.6% (active),44%,88% (active),83.4% (active)
c1ccc2nc3ccccc3nc2c1,-11,64%,77.5% (active),-3,36%,41.2%,-5,16%,28.4%,2,36%,41.8%,-1%,45%,33.1%,-11%,65%,75% (active)
